What all share (set-up): scale not given: direction of the effect not stated beside the values
The target of experiment [1] is Protein translocase subunit SecA (Escherichia coli (strain K12)) (UniProt P10408). In words: Assay to Identify E. coli SecA ATPase Inhibitors. It is filed as functional. The settings on record: 30 µM.
In experiment [2] the target is T1, Ubiquitin-activating enzyme e1, putative (Leishmania donovani (strain BPK282A1)) (UniProt E9BSI1).
T1 sequence (whole entry): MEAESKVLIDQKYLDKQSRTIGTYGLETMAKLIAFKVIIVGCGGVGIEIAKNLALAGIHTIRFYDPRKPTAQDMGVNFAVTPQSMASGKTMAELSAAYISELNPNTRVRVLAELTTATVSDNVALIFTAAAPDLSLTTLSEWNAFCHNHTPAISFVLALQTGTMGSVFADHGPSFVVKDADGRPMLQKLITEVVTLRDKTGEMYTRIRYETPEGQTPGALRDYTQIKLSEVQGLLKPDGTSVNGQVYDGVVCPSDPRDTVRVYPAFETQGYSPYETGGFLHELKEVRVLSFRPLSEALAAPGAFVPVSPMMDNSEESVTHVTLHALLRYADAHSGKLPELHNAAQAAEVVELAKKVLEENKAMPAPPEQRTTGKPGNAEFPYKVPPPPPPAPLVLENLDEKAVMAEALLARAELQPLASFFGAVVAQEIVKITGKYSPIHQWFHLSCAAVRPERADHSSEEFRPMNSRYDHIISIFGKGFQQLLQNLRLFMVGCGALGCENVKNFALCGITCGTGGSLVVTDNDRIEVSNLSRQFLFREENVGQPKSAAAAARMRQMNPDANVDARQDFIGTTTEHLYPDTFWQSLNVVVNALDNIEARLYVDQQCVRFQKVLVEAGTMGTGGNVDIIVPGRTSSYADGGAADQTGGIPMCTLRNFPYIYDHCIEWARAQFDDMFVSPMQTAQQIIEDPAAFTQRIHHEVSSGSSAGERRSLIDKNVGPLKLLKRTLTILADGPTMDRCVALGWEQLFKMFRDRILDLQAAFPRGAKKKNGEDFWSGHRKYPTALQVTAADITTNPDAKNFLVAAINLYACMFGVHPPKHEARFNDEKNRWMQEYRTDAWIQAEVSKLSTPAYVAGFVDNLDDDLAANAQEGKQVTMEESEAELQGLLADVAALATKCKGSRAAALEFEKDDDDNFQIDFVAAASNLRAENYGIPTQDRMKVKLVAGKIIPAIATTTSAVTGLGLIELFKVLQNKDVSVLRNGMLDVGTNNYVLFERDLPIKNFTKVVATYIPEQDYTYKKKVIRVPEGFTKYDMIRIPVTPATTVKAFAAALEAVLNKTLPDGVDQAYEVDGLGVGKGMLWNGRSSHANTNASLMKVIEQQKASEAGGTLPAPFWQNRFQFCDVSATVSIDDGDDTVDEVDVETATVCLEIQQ
In words: Leishmania donovani Ubiquitin Activating Enzyme (LdE1). It is filed as functional. The settings on record: 30 µM.

Experiment [3] has as its target AMP-activated protein kinase, AMPK (Homo sapiens) (UniProt P54646+O43741+P54619+Q9UGJ0+Q9Y478+Q13131+Q9UGI9). Put plainly: AMP-dependent Kinase enzyme assay. An in vitro enzyme assay that detects ADP turnover that is directly proportional to AMPK activity. This uses naive AMPK that is activated during the assay with MK-8722. To be noted: 30 µM. It is filed as functional.

Experiment [4] addresses Sialic acid-binding Ig-like lectin 9 (Homo sapiens) (UniProt Q9Y336). Put plainly: Hs-Siglec9 ALPHAscreen SOP 20170721. The settings on record: 10 µM.
For experiment [5], the system named is Trypanosoma cruzi. In words: Trypanosoma cruzi phosphomannomutase and mannose-1-phosphate guanylyltransferase assay. It is filed as functional. To be noted: 10 µM.
Experiment [6] has as its target T2, Arginase-2, mitochondrial (Homo sapiens) (UniProt P78540).
T2 sequence (whole entry): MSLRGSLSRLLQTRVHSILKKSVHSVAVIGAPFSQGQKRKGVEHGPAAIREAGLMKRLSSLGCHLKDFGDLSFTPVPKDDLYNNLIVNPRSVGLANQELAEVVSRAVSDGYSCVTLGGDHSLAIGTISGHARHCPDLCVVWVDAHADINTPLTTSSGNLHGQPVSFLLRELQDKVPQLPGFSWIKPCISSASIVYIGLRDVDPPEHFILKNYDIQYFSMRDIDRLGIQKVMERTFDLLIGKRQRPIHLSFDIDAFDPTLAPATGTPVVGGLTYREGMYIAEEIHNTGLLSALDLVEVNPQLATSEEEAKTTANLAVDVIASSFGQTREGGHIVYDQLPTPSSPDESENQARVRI
Put plainly: in vitro enzyme assay to detect the production of urea directly proportional to the activity of Arginase II. Further: in the data most compounds retested in dose-response had high values. It is filed as functional. To be noted: 33.3 µM.

In experiment [7] the target is T3, Proteasome subunit beta (Trypanosoma cruzi) (UniProt O96673).
T3 sequence (whole entry): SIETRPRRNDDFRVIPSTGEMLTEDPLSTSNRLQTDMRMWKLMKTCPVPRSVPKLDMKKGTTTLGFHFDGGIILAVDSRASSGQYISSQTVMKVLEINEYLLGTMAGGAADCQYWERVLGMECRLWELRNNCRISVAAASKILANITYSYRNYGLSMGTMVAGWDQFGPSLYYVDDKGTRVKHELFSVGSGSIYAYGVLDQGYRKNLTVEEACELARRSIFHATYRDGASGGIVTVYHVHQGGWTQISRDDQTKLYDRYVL
In words: Trypanosoma cruzi proteasome chymotrypsin-like activity (TcProtChymo) assay. Further: in the data most compounds retested in dose-response had high values. Format: functional. To be noted: 9.37 µM.

The species entered for experiment [8] is Homo sapiens. In words: To identify inhibition of the IFN signalling (Jak-Stat) pathway via expression of an eGFP reporter gene under the control of an IFN-stimulated response element (ISRE) containing MxA promoter. The settings on record: 30 µM. Format: functional. For orientation: In a reporter assay the amount or activity of a reporter protein is the signal.

The target in experiment [9] is T4, Tyrosyl-tRNA synthetase, putative (Trypanosoma cruzi (strain CL Brener)) (UniProt Q4DSP6).
T4 sequence (whole entry): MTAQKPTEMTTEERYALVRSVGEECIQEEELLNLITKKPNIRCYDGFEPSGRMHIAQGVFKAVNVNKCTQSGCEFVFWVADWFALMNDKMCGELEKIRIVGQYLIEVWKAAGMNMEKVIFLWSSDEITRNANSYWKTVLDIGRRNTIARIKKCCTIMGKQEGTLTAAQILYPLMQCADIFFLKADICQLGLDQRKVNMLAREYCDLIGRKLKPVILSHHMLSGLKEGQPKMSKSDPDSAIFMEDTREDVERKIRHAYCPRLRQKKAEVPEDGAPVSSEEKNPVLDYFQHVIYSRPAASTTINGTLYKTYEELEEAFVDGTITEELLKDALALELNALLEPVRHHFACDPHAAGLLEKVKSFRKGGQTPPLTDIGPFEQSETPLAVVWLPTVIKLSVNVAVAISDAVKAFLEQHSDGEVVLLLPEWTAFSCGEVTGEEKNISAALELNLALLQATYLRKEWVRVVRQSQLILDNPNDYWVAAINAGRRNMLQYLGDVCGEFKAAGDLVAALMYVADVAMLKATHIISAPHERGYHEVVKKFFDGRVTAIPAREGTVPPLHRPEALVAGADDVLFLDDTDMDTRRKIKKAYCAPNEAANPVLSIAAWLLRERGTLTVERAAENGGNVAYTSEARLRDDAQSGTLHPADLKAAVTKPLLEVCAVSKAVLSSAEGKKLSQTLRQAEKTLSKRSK
Put plainly: Trypanosoma cruzi tyrosyl tRNA synthetase (TcYRS) _High Tyrosine SOP. Further: in the data most compounds retested in dose-response had high values. It is filed as functional. To be noted: 30 µM.

The target of experiment [10] is T4, Tyrosyl-tRNA synthetase, putative (Trypanosoma cruzi (strain CL Brener)). In words: Trypanosoma cruzi tyrosyl tRNA synthetase (TcYRS) SOP. The settings on record: 30 µM. It is filed as functional.
Experiment [11] deals with Chromo domain-containing protein 1 (Saccharomyces cerevisiae (strain ATCC 204508 / S288c) (Baker's yeast)) (UniProt P32657). In words: ScCHD-1 Enzyme Inhibition Assay. Further: in the data most compounds retested in dose-response had high values. It is filed as functional. The settings on record: 30 µM.

The results in this text go back to ChEMBL document CHEMBL3988442, “University of Dundee, Small-Polar-MMV Screening Library” (2021).

For some of these results: Results with a measured potency or affinity are listed apart.

Sequence of Sialic acid-binding Ig-like lectin 9 (Homo sapiens) (Q9Y336 whole entry): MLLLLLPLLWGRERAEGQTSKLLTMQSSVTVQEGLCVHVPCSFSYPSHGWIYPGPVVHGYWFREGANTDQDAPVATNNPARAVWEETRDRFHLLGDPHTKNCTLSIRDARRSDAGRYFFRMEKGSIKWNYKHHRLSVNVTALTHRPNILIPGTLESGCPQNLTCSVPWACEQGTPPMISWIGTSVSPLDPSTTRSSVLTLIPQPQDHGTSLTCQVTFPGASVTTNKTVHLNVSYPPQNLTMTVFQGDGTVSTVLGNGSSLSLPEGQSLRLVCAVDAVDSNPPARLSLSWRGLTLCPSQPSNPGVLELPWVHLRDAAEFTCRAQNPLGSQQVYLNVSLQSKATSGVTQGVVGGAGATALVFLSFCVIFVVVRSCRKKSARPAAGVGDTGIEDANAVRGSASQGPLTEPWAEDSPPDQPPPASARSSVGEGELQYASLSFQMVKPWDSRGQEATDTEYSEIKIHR
Sequence of Protein translocase subunit SecA (Escherichia coli (strain K12)) (P10408 whole entry): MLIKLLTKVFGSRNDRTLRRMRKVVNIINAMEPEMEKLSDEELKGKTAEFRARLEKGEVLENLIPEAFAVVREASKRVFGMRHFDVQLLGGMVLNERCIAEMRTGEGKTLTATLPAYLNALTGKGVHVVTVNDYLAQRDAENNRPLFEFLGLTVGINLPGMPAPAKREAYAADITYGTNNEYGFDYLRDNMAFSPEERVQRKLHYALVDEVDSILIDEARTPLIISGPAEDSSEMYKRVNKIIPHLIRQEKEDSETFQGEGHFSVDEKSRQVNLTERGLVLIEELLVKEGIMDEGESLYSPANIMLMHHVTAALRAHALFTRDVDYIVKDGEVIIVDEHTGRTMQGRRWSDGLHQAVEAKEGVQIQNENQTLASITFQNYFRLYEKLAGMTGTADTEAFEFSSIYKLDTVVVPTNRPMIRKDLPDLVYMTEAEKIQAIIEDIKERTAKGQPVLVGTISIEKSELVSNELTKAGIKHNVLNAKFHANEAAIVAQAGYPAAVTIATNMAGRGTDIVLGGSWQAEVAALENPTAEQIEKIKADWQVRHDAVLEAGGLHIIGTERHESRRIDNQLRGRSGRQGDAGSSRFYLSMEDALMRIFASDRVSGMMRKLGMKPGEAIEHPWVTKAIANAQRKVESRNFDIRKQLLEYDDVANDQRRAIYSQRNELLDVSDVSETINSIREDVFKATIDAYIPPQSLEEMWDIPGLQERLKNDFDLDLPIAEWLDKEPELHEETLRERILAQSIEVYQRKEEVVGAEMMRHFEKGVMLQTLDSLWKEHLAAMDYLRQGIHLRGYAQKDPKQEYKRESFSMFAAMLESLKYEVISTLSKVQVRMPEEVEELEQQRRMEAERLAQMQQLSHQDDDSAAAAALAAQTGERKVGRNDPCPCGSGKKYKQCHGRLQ
Sequence of Chromo domain-containing protein 1 (Saccharomyces cerevisiae (strain ATCC 204508 / S288c) (Baker's yeast)) (P32657 whole entry, the tested form may be a part): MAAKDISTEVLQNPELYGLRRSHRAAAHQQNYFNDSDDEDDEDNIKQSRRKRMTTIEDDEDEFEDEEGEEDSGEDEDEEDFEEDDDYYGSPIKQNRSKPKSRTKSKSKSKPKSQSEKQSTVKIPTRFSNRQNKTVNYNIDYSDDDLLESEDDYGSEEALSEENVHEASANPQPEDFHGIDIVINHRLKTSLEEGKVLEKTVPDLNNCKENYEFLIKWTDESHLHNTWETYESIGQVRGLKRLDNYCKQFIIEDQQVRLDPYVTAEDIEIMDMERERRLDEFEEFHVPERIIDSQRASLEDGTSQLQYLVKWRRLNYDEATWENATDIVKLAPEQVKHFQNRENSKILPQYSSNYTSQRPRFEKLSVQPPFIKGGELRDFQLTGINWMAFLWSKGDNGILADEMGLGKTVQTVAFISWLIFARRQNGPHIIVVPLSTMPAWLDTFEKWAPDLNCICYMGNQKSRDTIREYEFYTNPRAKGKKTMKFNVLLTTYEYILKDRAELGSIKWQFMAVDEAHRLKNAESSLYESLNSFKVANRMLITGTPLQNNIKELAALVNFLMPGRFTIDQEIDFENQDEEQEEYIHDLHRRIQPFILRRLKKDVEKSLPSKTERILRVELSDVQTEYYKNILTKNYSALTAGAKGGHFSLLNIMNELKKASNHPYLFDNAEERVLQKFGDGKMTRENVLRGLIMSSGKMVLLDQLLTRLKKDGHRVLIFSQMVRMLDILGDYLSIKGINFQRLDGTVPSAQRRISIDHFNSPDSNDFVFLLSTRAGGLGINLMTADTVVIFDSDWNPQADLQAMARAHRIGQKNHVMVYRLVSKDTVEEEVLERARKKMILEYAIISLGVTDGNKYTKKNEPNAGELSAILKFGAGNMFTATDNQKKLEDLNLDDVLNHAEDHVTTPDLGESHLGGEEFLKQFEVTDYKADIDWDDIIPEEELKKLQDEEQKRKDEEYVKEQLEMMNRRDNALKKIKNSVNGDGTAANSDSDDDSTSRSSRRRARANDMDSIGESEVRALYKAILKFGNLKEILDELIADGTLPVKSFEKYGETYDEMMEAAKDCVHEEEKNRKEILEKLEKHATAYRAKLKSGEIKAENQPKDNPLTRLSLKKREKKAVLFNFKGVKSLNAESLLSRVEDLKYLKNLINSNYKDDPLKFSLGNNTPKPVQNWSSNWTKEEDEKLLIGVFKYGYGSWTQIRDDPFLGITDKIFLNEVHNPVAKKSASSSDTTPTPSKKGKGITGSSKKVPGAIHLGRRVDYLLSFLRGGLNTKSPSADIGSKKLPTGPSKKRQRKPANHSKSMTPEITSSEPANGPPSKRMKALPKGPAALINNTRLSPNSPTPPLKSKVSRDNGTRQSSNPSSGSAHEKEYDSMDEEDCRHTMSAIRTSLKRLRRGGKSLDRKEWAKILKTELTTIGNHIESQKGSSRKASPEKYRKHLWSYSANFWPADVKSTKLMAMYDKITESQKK

As for `Cc1cnc2n1CCN(C)C21CCN(C(=O)CC(C)C)CC1`, the Percent Effect is -2.76% in experiment [1]; 8% in [2]; 2.31% in [3]; 1.76% in experiment [4]; -5.21% in experiment [5]; -26.3% in [6]. Further, the Percent Effect in [7] was 8.38%; in experiment [8], -3.36%; in experiment [9], -1.04%; in experiment [10] it was 15%; in experiment [11] it was -7.37%.

Regarding `CC(C)CN1CCC2(C=C(C(=O)N3CCCC3)c3ccccc32)CC1`, the Percent Effect is -2.44% in [1]; 0% in experiment [2]; -1.76% in experiment [3]; 3.68% in experiment [4]; -6.76% in [5]; -56.8% in [6]. Further, the Percent Effect in [7] is 7.35%; in experiment [8] it was 1.33%; in experiment [9], 5.21%; in experiment [10], 10%; in [11], -7.39%.

As to `COc1ccc(COCC(O)CNC(=O)c2cccnc2)cc1` (stereo not drawn), the Percent Effect in experiment [1] is -2.83%; in experiment [2] it was 3.8%; in experiment [3], 0.844%; in experiment [4], -5.42%; in experiment [5] it was -7.08%; in [6] it was -5.38%. Moreover, the Percent Effect in [7] was 8.75%; in [8], 2.64%; in experiment [9], 1.04%; in experiment [10], 0%; in experiment [11], -14.1%.

In the case of `Cc1csc(N2CCCN(C(=O)C(C(C)C)n3cncn3)CC2)n1` (stereo not drawn), the Percent Effect in experiment [1] was -1.03%; in experiment [2] it was 13.5%; in experiment [3], 0.997%; in experiment [4] it was -3.98%; in experiment [5], -5.29%; in experiment [6] it was 3.51%. Also, the Percent Effect is 10.9% in experiment [7]; 19.3% in experiment [8]; 6.93% in experiment [9]; 15.8% in experiment [10]; -2.71% in experiment [11].

On to `O=C(c1cccc(NCCO)c1)N1CCOCC1`, for which the Percent Effect in [1] is 0.755%; in [2] it was 13%; in [3], -9.18%; in experiment [4], 2.34%; in experiment [5], -2.46%; in experiment [6], -5.52%. The Percent Effect was 19.3% in [7]; 28.8% in [8]; 2.15% in experiment [9]; 11.1% in experiment [10]; -2.11% in experiment [11].

With `Cc1nnc(NCc2ccccc2Cl)c(C#N)c1C`, the Percent Effect was -1.72% in [1]; -29.7% in experiment [2]; -32.4% in experiment [3]; -2.89% in experiment [4]; 2.51% in experiment [5]; 1.29% in experiment [6]. Moreover, the Percent Effect came to 5.39% in experiment [7]; 26.5% in experiment [8]; 13.9% in experiment [9]; 11% in experiment [10]; 5.89% in experiment [11].

Regarding `Cc1cc(C(=O)NCCN2CCCC(C)C2)nn1C` (stereo not drawn), the Percent Effect was -4.5% in experiment [1]; 5.2% in [2]; -3.57% in experiment [3]; -8.23% in experiment [4]; -0.187% in experiment [5]; 0% in experiment [6]. Besides, the Percent Effect in experiment [7] is 0.169%; in experiment [8], 27.8%; in experiment [9], 3.88%; in [10], 7.32%; in [11], -0.528%.

Consider `O=C(Nc1cccnc1)[C@H]1CO[C@H]2CCN(c3ncc(F)cn3)C[C@H]2C1`, for which the Percent Effect in experiment [1] is -3.71%; in [2], 5.33%; in experiment [3], 2.01%; in experiment [4] it was 4.5%; in [5], 0%; in experiment [6], -55%. Also, the Percent Effect in experiment [7] is 11.6%; in [8], -7%; in experiment [9], 8.33%; in experiment [10], 5%; in [11], -9.48%.
